This note sets out measurements from PubChem BioAssay (EPA / NIEHS).

Active and inactive are the calls of the source. Rule for the calls: active = hit-call score of the fitted dose curve at least 0.9, where 1 is the maximum; inactive = score below 0.9.

A short description of experiment [1]: CEETOX_H295R_OHPROG: CeeTox H295R High-throughput Steroidogenesis Assay for OH-Progesterone (OHPROG) (AID 2283435).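 For AC50: human adrenal H295R cells primed 48 h with 10 µM forskolin; 17alpha-hydroxyprogesterone secreted into medium measured by HPLC-MS/MS.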 The settings on record: actives raise or lower the signal. The method, boiled down: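 H295R, 10 uM forskolin prestim 48 h; cmpd in 0.1% DMSO 48 h; medium MTBE-extracted, HPLC-MS/MS for OH-progesterone; 7-pt std curve; bidirectional fit vs DMSO; MTT viability, chemicals diluted until viability >/=70%.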

Experiment [2] in a line: CEETOX_H295R_ANDR: CeeTox H295R High-throughput Steroidogenesis Assay for Androstenedione (ANDR) (AID 2283436). The settings on record: actives raise or lower the signal. The method, boiled down:
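H295R cells, following OECD 456 with minor changes, exposed to chemicals for 48 h. Androstenedione in the medium was quantified by HPLC-MS/MS after MTBE extraction. Fitting was bidirectional versus DMSO; chemicals were diluted until MTT viability was ≥70%.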

Experiment [3] in a line: CEETOX_H295R_ESTRADIOL: CeeTox H295R High-throughput Steroidogenesis Assay for Estradiol (AID 2283440).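 Note: estradiol secreted into medium quantified by LC-MS/MS after dansyl derivatisation.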 Conditions: actives raise or lower the signal. An outline of the steps:
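H295R, 48 h forskolin (10 uM) prestim → 48 h compound, 0.1% DMSO final. Estradiol in medium: MTBE extraction, dansyl chloride derivatization, LC-MS/MS. Fit bidirectional vs DMSO baseline; MTT viability in same wells.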

Experiment [4] is described as follows: CEETOX_H295R_ESTRONE: CeeTox H295R High-throughput Steroidogenesis Assay for Estrone (AID 2283441).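 For AC50: human adrenal H295R cells prestimulated with forskolin for two days.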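 Note: estrone secreted into medium measured by LC-MS/MS after dansyl derivatization.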 Conditions: actives raise or lower the signal. An outline of the steps: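 H295R cells prestimulated 48 h with 10 uM forskolin, then exposed 48 h to chemicals in 0.1% DMSO final; estrone in medium extracted with MTBE, dansyl-derivatized, quantified by HPLC-MS/MS; bidirectional fitting versus DMSO, viability by MTT.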

A short description of experiment [5]: CEETOX_H295R_PROG: CeeTox H295R High-throughput Steroidogenesis Assay for Progesterone (PROG) (AID 2283442).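 For AC50: human H295R adrenal cells primed with 10 µM forskolin before dosing.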 The settings on record: actives raise or lower the signal. The method, boiled down:
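Progesterone read-out: HPLC-MS/MS on MTBE extracts of conditioned medium after 48 h chemical exposure of forskolin-primed (10 uM, 48 h) H295R cells. Gain or loss of signal was fitted relative to DMSO baseline.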

Read-out in experiment [6]: Fatty acid synthase (Homo sapiens) (UniProt P49327)
Briefly: LTEA_HepaRG_FASN: Life Technologies and Expression Analysis (LTEA) Assay for Fatty Acid Synthase (FASN) using HepaRG (AID 2283448).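 For AC50: differentiated human HepaRG liver cells in serum-free induction medium.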 The settings on record: mRNA level, 48 h; actives raise or lower the signal. The method, boiled down: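 FASN expression changes, up or down relative to 0.5% DMSO, were measured by qRT-PCR in human HepaRG cells after 48 h treatment with chemicals at eight concentrations (half-log steps from 100 uM).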

A short description of experiment [7]: CEETOX_H295R_CORTIC: CeeTox H295R High-throughput Steroidogenesis Assay for Corticosterone (CORTIC) (AID 2283437).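 For AC50: human H295R adrenal cells prestimulated with forskolin before chemical exposure.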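 Note: corticosterone secreted into medium quantified by mass spectrometry.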 The settings on record: actives raise or lower the signal. The method, boiled down: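 H295R adrenal cells prestimulated 48 hours with 10 uM forskolin, then exposed 48 hours to chemical in 0.1% DMSO. Corticosterone in medium measured by HPLC-MS/MS after MTBE extraction; MTT viability in the same wells; bidirectional fit versus DMSO.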

Experiment [8] can be described thus: CEETOX_H295R_CORTISOL: CeeTox H295R High-throughput Steroidogenesis Assay for Cortisol (AID 2283438).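 Note: cortisol secreted into medium quantified by LC-MS/MS.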 The settings on record: actives raise or lower the signal. An outline of the steps: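 Forskolin 10 uM 48 h prestim → test cmpd in DMSO (0.1% final) 48 h → medium MTBE-extracted → LC-MS/MS cortisol vs 7-pt std curve. Gain/loss of signal fitted vs DMSO. MTT viability in same wells.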

Experiment [9] can be described thus: CEETOX_H295R_DOC: CeeTox H295R High-throughput Steroidogenesis Assay for DOC (AID 2283439). The settings on record: actives raise or lower the signal. An outline of the steps: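 Readout: 11-deoxycorticosterone in culture medium by reverse-phase C18 HPLC with ESI+ tandem MS after MTBE extraction. Cells: H295R, forskolin-primed (10 uM, 48 h), chemical-treated 48 h; DMSO 0.1% final. Activity fitted bidirectionally versus DMSO.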

Read-out in experiment [10]: Tumor necrosis factor receptor superfamily member 6 (Homo sapiens) (UniProt P25445)
Briefly: LTEA_HepaRG_FAS: Life Technologies and Expression Analysis (LTEA) Assay for Fas cell surface death receptor (FAS) using HepaRG (AID 2283447). The settings on record: mRNA level, 48 h; actives raise or lower the signal. The method, boiled down: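 Differentiated HepaRG cells in serum-free induction medium were exposed 48 h to 8 half-log concentrations up to 100 uM in 0.5% DMSO, in duplicate. FAS mRNA was measured by qRT-PCR normalised to ACTB, GAPDH and POLR2A; bidirectional fit versus DMSO.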

Usually AC50 stands for the concentration at which the activity in the assay is half-maximal.

Sequence of Fatty acid synthase (Homo sapiens) (P49327 whole entry, looked up): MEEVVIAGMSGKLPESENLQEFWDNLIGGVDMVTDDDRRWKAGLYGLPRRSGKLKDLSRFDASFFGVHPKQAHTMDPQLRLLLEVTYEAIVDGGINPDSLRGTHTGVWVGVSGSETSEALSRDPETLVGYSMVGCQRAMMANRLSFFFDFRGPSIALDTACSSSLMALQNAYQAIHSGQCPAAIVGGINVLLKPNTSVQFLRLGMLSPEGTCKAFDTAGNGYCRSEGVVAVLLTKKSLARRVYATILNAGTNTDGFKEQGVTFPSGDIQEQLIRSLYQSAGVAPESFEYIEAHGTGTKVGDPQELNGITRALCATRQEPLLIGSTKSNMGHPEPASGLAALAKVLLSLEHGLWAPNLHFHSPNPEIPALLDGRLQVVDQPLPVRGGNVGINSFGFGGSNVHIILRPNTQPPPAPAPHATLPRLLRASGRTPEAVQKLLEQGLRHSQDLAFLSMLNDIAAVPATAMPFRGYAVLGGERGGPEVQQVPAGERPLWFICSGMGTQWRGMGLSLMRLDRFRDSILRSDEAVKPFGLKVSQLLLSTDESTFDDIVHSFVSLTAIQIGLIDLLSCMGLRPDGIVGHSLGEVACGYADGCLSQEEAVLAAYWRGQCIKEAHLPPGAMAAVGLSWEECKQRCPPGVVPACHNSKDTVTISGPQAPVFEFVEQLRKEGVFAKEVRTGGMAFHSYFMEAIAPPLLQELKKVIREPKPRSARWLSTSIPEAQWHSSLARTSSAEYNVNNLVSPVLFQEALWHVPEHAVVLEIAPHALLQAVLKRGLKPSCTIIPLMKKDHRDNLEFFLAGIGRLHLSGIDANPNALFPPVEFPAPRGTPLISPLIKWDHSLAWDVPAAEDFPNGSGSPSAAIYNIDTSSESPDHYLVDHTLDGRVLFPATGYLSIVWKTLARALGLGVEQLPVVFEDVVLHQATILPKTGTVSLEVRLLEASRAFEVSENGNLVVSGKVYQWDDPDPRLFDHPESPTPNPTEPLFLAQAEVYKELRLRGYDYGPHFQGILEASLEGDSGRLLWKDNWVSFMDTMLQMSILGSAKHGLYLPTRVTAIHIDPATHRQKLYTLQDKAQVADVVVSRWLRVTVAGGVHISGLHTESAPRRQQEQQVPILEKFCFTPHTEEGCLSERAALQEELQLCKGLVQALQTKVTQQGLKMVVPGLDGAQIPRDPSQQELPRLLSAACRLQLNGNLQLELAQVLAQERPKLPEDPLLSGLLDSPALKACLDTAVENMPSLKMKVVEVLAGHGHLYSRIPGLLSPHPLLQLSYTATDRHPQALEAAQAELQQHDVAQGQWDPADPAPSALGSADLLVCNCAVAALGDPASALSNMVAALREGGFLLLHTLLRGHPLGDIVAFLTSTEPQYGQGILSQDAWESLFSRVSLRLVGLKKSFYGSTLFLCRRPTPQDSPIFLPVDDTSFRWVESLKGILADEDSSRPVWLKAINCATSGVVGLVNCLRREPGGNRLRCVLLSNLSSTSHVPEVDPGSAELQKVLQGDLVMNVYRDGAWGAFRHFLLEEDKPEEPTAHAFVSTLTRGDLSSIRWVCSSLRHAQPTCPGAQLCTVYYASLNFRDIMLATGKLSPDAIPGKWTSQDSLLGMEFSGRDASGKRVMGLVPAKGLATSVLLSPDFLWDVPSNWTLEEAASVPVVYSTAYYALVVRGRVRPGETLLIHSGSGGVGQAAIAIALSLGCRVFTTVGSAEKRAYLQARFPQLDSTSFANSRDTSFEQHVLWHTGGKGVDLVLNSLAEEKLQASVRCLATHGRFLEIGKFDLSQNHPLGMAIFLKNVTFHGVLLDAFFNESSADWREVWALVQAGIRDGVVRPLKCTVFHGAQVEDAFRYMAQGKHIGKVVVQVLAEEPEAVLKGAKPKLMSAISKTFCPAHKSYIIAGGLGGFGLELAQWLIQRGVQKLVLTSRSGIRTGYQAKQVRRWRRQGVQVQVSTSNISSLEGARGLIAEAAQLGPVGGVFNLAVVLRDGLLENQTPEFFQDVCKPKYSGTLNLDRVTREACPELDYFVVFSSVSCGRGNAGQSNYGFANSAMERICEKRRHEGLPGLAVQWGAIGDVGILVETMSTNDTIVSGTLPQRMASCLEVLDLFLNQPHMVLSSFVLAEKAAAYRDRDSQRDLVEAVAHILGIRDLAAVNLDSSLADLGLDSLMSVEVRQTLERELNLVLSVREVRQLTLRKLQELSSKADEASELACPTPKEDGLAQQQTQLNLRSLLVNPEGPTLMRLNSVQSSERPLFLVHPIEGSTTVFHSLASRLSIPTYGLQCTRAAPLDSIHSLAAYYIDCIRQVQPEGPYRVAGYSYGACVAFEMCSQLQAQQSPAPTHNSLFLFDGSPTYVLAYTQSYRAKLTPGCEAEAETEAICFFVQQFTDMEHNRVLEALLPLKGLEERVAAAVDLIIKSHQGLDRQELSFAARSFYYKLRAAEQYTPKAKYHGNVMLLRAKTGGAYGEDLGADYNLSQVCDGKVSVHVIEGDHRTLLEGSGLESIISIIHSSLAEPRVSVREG

As to `CC(C)(c1ccc(O)cc1)c1ccc(O)cc1`, the compound was classed as inactive in [1], in [3], in experiment [4], in [5] and in [6]. The AC50 in [2] was 3.26 µM (active) [middle of 4 runs].
In the case of `CC(C)(C)[C@@H](O)[C@@H](Cc1ccc(Cl)cc1)n1cncn1`, the compound was called inactive in [1], in experiment [7], in experiment [9] and in experiment [5]. The AC50 is 5 µM (active) in [8] and 50 µM (active) in experiment [6].
For the compound `CCOC(=O)c1ccc(O)cc1`, the values for the AC50 in experiment [1], in [9] and in [5] were 31 µM (active), 37.7 µM (active) and 36.5 µM (active), respectively. The compound was called inactive in [7], in experiment [8], in experiment [3], in [4] and in experiment [6].
For the compound `CCN(Cc1c(F)cccc1Cl)c1c([N+](=O)[O-])cc(C(F)(F)F)cc1[N+](=O)[O-]`, the results for the AC50 in experiment [1], in [4] and in [6] were 15.3 µM (active), 13.7 µM (active) and 50 µM (active), respectively. Further, the compound was called inactive in experiment [3] and in experiment [5].
Consider `CCOC(=O)C(C)Oc1ccc(Oc2cnc3cc(Cl)ccc3n2)cc1` (configuration not stated), for which the call in [1], in [7], in experiment [8], in experiment [9] and in [5] was inactive. Besides, the AC50 in experiment [6] was 43 µM (active).
With `CCCCOCCOCCOCc1cc2c(cc1CCC)OCO2`, the call in [1], in [2], in experiment [5], in experiment [10] and in experiment [6] was inactive.
For `CCCCCOC(=O)COc1cc(N2C(=O)C3=C(CCCC3)C2=O)c(F)cc1Cl`, the compound was called inactive in experiment [1], in experiment [7], in experiment [8], in experiment [9], in experiment [3] and in experiment [4]. The outcome in experiment [5] and in [6] was inactive.
As for `C#C[C@]1(O)CC[C@H]2[C@@H]3CCC4=CC(=O)CC[C@@H]4[C@H]3CC[C@@]21CC`, the compound was called inactive in experiment [1], in experiment [7], in [9], in experiment [5] and in experiment [6]. Besides, in experiment [8], the AC50 is 2.4 µM (active).
For the compound `CCCCC(CC)CN1C(=O)C2C3C=CC(C3)C2C1=O` (configuration not stated), the call in experiment [1], in experiment [7], in experiment [8], in experiment [9], in experiment [3] and in [4] was inactive. For the same compound, the result in experiment [5] was inactive. Further, the AC50 in [6] was 34.6 µM (active).
For the compound `CSC(=O)c1cccc2nnsc12`, the values for the AC50 in experiment [1] and in [7] were 50 µM (active) and 23 µM (active), respectively. Besides, the result in experiment [2], in [8], in [9], in [5], in experiment [10] and in experiment [6] was inactive.
`CC(=O)[C@H]1CC[C@H]2[C@@H]3CCC4=CC(=O)CC[C@]4(C)[C@H]3CC[C@]12C`: the outcome in experiment [1], in experiment [3] and in [4] was inactive. Besides, the AC50 in experiment [5] is 5 µM (active); in experiment [6], 82.1 µM (active).
For the compound `c1ccc(Nc2ccccc2)cc1`, the call in experiment [1], in [5] and in [6] was inactive.
`c1ccc2[nH]c(-c3cscn3)nc2c1`: the compound was called inactive in experiment [1], in [2], in experiment [7], in experiment [8], in experiment [9] and in experiment [3]. Also, the outcome in experiment [4] and in experiment [6] was inactive. In addition, the AC50 in experiment [5] was 59 µM (active).
Take `CC(=O)S[C@@H]1CC2=CC(=O)CC[C@]2(C)[C@H]2CC[C@@]3(C)[C@@H](CC[C@@]34CCC(=O)O4)[C@H]12`: the compound was called inactive in experiment [1], in experiment [7], in experiment [9], in [3], in [4] and in [5]. For the same compound, the AC50 was 1.63 µM (active) in experiment [2], 1.83 µM (active) in experiment [8] and 37.3 µM (active) in experiment [6].
In the case of `CN(C)C(=O)Nc1ccc(Cl)c(Cl)c1`, the AC50 in experiment [1] was 42.6 µM (active); in [2], 30.8 µM (active); in experiment [6] it was 20.3 µM (active). Besides, the compound was classed as inactive in experiment [7], in [8], in experiment [9] and in experiment [5].
On to `C=CCOC(Cn1ccnc1)c1ccc(Cl)cc1Cl` (configuration not stated), for which the AC50 is 0.142 µM (active) in [1], 0.159 µM (active) in [8], 0.296 µM (active) in experiment [5] and 38.3 µM (active) in experiment [6]. In addition, the outcome in experiment [7] and in [9] was inactive.
In the case of `CC1(C)C(C=C(Cl)Cl)C1C(=O)OCc1cccc(Oc2ccccc2)c1` (configuration not stated), the AC50 in experiment [1] is 11.1 µM (active); in experiment [5] it was 11.5 µM (active). For the same compound, the call in experiment [2], in [7], in [8], in [9] and in [6] was inactive.
